Source: the supplement of paper PMC6555819

Experiments:
Assay in all cases: PBM binding z-score (relative to random genomic background probes); higher = stronger binding; sequences stand for … in GC…GCGATTGACAGCGTAGAATGAAGG
[1] = system: FXR:RXRa (NR concentration 270 nM, RXRa partner concentration 90 nM)
Method in brief: (§1)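 Custom Agilent 4×180K protein-binding microarrays carried double-stranded probes. Their 34-nt variable regions held direct-repeat seeds, single-nucleotide variants, half-site ablations and random human genomic background sequences. Arrays were incubated 1 h with ligand-free nuclear receptor dimers in PBS pH 7.4, 2% milk, 0.02% Triton X-100, 1 mM DTT, 0.2 mg/mL BSA and 0.4 mg/ml salmon testes DNA. Antibodies against each partner (one per run) detected binding, and scanned fluorescence was regression-normalized. Binding z-scores use random background probes as reference.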

[2] = system: LXRa:RXRa (NR concentration 270 nM, RXRa partner concentration 90 nM)
Method in brief: as §1

[3] = system: LXRa homodimer (NR concentration 270 nM)
Method in brief: as §1

[4] = system: LXRb:RXRa (NR concentration 270 nM, RXRa partner concentration 90 nM)
Method in brief: as §1

[5] = system: LXRb homodimer (NR concentration 270 nM)
Method in brief: as §1

[6] = system: PPARa:RXRa (NR concentration 270 nM, RXRa partner concentration 90 nM)
Method in brief: as §1

[7] = system: PPARg:RXRa (NR concentration 180 nM, RXRa partner concentration 90 nM)
Method in brief: as §1

[8] = system: PPARg:RXRa 270nM:90nM, anti-RXR (NR concentration 270 nM, RXRa partner concentration 90 nM)
Method in brief: as §1

[9] = system: PPARg:RXRa 30nM:10nM, anti-RXR (NR concentration 30 nM, RXRa partner concentration 10 nM)
Method in brief: as §1

[10] = system: PPARg:RXRa 90nM:30nM, anti-RXR (NR concentration 90 nM, RXRa partner concentration 30 nM)
Method in brief: as §1

[11] = system: PPARg:RXRa DBDmut IVT, anti-RXR (DBD mutation: RXRa K156A/R161A, NR concentration 270 nM, RXRa partner concentration 90 nM)
Method in brief: as §1

[12] = system: PPARg:RXRa IVT, anti-PPARg (NR concentration 270 nM, RXRa partner concentration 90 nM)
Method in brief: as §1

[13] = system: PPARg DBDmut:RXRa IVT, anti-PPARg (DBD mutation: PPARg1 K132A/R137A, NR concentration 270 nM, RXRa partner concentration 90 nM)
Method in brief: as §1

[14] = system: PPARg DBDmut IVT, anti-PPARg (DBD mutation: PPARg1 K132A/R137A, NR concentration 270 nM)
Method in brief: as §1

[15] = system: PPARg homodimer (NR concentration 180 nM)
Method in brief: as §1

[16] = system: PXR:RXRa (NR concentration 270 nM, RXRa partner concentration 90 nM)
Method in brief: as §1

[17] = system: PXR homodimer (NR concentration 270 nM)
Method in brief: as §1

[18] = system: RARa:RXR (NR concentration 270 nM, RXRa partner concentration 90 nM)
Method in brief: as §1

[19] = system: RARa homodimer (NR concentration 270 nM)
Method in brief: as §1

[20] = system: RARb:RXRa (NR concentration 270 nM, RXRa partner concentration 90 nM)
Method in brief: as §1

Sequence	PBM binding z-score [1]	PBM binding z-score [2]	PBM binding z-score [3]	PBM binding z-score [4]	PBM binding z-score [5]	PBM binding z-score [6]	PBM binding z-score [7]	PBM binding z-score [8]	PBM binding z-score [9]	PBM binding z-score [10]	PBM binding z-score [11]	PBM binding z-score [12]	PBM binding z-score [13]	PBM binding z-score [14]	PBM binding z-score [15]	PBM binding z-score [16]	PBM binding z-score [17]	PBM binding z-score [18]	PBM binding z-score [19]	PBM binding z-score [20]
ACTATTAGTTGAGACGAAGGCAACCGATAGGTTG	-0.426	-0.372	-0.315	-0.554	0.221	-0.644	0.452	-0.4	-0.441	-0.372	-0.511	-0.28	1.16	0.396	0.149	-0.912	-0.243	-0.552	0.662	-0.23
GCTATTAGTTGAAAGGGCAATCGAATGATTCTCG	0.568	0.562	0.189	0.633	-0.254	2.34	2.44	4.24	2.01	4.26	0.456	1	-0.234	0.628	1.15	0.658	0.0729	1.25	0.589	1.74
CCTAGCAGGCCAGGGTCTCTCAAGCATTTCGCTT	-0.78	-0.742	-0.767	-0.956	-1.15	-0.63	-0.954	-0.991	-1.16	-1.4	-0.0358	-0.785	-1.73	-1.57	-0.714	-0.908	-0.933	-0.825	-1.17	-0.0781
CAAACTAGGTCACCTGAAGGTCAAAGTCCGCATG	5.8	5.89	5.41	5.04	1.6	5.79	9.15	7.17	5.48	7.17	8.35	8.25	1.4	0.822	7.4	5.61	2.75	7.1	2.19	5.14
CCTTACGGGTCACTCCAGGTTGTAGCATCGGAGT	4.5	6.32	0.477	3.72	0.0911	4.42	2.92	3.54	0.72	2.5	2.42	3.11	0.374	0.469	1.62	3.85	-0.0202	3.84	0.553	3.65
ATTCCAAGGTGATCGTGAGGTCGTTGATACTAAC	2.16	1.56	0.734	1.23	0.167	1.52	0.194	0.382	0.172	0.122	0.951	1.47	0.731	0.342	0.792	3.26	1.64	2.55	0.906	1.33
TTACCAAGGTGAGCTCAGGTCGTTGATCCAACTC	1.26	0.561	-0.29	0.42	-1.08	0.894	-0.199	0.203	-0.185	-0.151	1.23	1.8	0.00673	-0.46	-0.274	3.09	-0.622	0.823	-0.956	1.33
AAAACGAGGGCAATGAGTTGATAGCACGGGTGGC	0.531	0.364	-0.353	-0.0182	-0.657	1.55	2.02	1.44	0.0987	0.879	5.04	3.79	1.2	0.681	0.0756	1.86	4.72	0.593	-0.42	2.18
TCTATTAGTTGATTAGGGCAACCGCAACAGCGGA	0.86	0.405	0.129	0.329	0.245	1.06	0.368	1.95	3.34	2.72	2.2	1.59	0.83	0.659	0.498	0.281	0.274	0.408	0.676	0.729
CTCGAAAGGTCGTGCTCACGTGAGTATACCAAAC	5.21	3.95	0.0228	3.69	0.397	5.07	2.9	3.42	0.773	2.12	0.85	1.55	0.551	0.796	1.35	2.86	-0.121	3.31	-0.039	3.92
ATCGAAAGGTAGAGGTGAGTATAGAGAAAGGGAA	0.781	0.589	0.209	0.313	0.482	0.942	1	0.958	0.813	0.82	-0.16	0.688	0.622	0.766	0.946	0.265	0.595	0.402	0.765	1.28
TAGCCTAGGTCAGATGGGGCCAGTATACGCTATA	2.75	1.56	-0.0271	1.38	-0.069	1.78	0.972	1.14	0.184	0.725	1.03	1.7	-0.854	-0.361	0.556	3.45	-0.272	1.24	-0.56	3.42
GATAGCAGGCCATTTGGGTCACTCAATGACGGGC	0.302	-0.115	-0.247	0.0936	-0.607	1.73	1.4	1.12	-0.311	0.763	3.66	3.5	-0.0916	-0.698	-0.0574	0.523	0.0979	0.747	-0.472	1.55
TCTAGCAGGCCAGAGGGTCATTCAAGAGGTACGG	1.45	1.27	-0.353	1.51	-1.01	2.71	1.54	3.08	2.26	2.98	0.912	0.374	-1.21	-1.66	0.751	2.2	-0.364	2.79	-0.545	2.17
